# In PMC4336329 (PLoS ONE, 2015):
# About 14,000 (4.5%) of roughly 310,000 compounds showed an effect of 50% or more. The effect is printed as a negative number. The sample as a whole holds a higher share of strong results than the screen did.
# Biological target: human ether-à-go-go-related gene (hERG) potassium channel (human, UniProt Q12809)
# Assay: primary screen, population patch clamp on CHO cells stably expressing hERG; higher = less effect of the substance
# 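Also: peak tail current of the secondary pulse compared with the same well before compound.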
# Sequence of human ether-à-go-go-related gene (hERG) potassium channel (Q12809 whole entry, looked up): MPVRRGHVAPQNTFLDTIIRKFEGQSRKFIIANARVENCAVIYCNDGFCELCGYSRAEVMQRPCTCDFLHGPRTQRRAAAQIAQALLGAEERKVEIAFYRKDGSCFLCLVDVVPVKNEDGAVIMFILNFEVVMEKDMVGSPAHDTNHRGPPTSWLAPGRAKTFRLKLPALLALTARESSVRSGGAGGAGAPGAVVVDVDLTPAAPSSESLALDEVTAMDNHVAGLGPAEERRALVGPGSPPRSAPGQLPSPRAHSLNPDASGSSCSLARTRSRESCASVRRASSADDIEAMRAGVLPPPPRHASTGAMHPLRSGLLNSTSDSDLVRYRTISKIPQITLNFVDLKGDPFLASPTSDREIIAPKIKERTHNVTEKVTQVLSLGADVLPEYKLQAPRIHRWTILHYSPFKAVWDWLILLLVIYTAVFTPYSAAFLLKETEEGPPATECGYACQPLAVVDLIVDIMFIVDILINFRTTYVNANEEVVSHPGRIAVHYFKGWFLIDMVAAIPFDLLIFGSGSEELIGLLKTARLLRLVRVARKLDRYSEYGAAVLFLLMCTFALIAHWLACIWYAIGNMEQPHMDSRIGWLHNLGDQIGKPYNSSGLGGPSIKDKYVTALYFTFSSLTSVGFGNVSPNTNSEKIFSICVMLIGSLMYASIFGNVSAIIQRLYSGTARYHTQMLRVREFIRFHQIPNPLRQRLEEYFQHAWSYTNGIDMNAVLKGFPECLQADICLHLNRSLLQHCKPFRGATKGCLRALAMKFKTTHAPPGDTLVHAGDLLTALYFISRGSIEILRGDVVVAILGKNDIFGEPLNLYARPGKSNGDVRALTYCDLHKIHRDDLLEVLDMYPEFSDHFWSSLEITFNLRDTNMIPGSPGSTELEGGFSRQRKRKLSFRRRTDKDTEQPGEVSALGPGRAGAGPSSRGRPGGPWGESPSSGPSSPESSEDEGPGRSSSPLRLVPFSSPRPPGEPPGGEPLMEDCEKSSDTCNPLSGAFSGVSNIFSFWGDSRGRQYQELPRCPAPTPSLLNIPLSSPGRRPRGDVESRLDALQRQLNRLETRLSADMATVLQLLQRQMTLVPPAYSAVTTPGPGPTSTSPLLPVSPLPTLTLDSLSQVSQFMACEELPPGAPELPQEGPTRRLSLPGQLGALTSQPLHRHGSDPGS
row,SMILES,"hERG current change (%, negative = inhibition) at 10uM [%]"
1,Cc1cc(C)cc(NC(=O)C2CCCN(S(=O)(=O)c3c(C)noc3C)C2)c1 (centres unmarked),-4.34
2,CN(C)c1ccc(/C=C/c2ccc3ccccc3[n+]2C)cc1.[I-],-59.9
3,O=C(CNC(=O)c1cccs1)NCC(=O)OCc1ccccc1Cl,2.85
4,O=C(/C=C/c1ccccc1)N/C(=C/c1ccccc1)C(=O)NCCCO,-7.96
5,O=C(O)c1ccccc1-c1cc2ccccc2[nH]1,19.7
6,O=C1OC(/C=C/c2ccccc2)=NC/1=C\c1cccnc1,19.4
7,CCCOc1ccc(N2CC(C(=O)Nc3ccccc3C(=O)NCc3ccco3)CC2=O)cc1 (centres unmarked),-71.5
8,CCCCN1C(=O)c2ccc(C(=O)Nc3c(N)n(CCCC)c(=O)n(C)c3=O)cc2C1=O,-51.9
9,CCN1CCn2c3c(c4cc(C)ccc42)CCCC31 (centres unmarked),-54.2
10,CCOC(=O)C1CCCN(CC(O)COCc2ccc3c(c2)OCO3)C1 (centres unmarked),-23.5
11,COC1=CC(=O)OC12CCCCC2,8.91
12,COc1cc(/C=N/NC(=O)CN2CCCCC2)ccc1OCc1ccc(Br)cc1,-59
13,Cc1cc(C(C)(C)C)oc1C(=O)OCC(=O)NC1CCCCC1,0.649
14,Cc1cc(OCCOCCNC(C)C)cc(C)c1Cl.O=C(O)C(=O)O,-47.3
15,Cc1nn(-c2ccc(F)cc2)c(Cl)c1/C=C/C(=O)OCC(=O)Nc1ccc(F)cc1F,15.5
16,O=C(CN1CCCCC1)NNc1nc(-c2ccccc2)c2cc(Br)ccc2n1,-55.4
17,c1ccc(-c2nc(C3CCCCC3)c3ccccc3n2)cc1,10.7
18,CCCCCNC(=O)Cc1ccc(OC)cc1,1.41
19,COc1ccc(N(CC(=O)NCc2ccc(F)cc2)S(=O)(=O)c2c(C)n[nH]c2C)cc1,-26.5
20,COCCCNC(=O)C1CCC(CNS(=O)(=O)c2ccc(C)cc2)CC1 (centres unmarked),14
21,CC1CN(C2=NC(=O)/C(=C/c3ccncc3)S2)CC(C)O1 (centres unmarked),-14.5
22,COc1ccc(CCC(=O)N2CCN(S(=O)(=O)c3cccc(Cl)c3)CC2)cc1,-34.8

row,SMILES,"hERG current change (%, negative = inhibition) at 10uM [%]"
1,CC1=NN(C(C)C)C(=O)C1,8.62
2,COc1ccc(N(CC(O)CN2CCOCC2)S(=O)(=O)c2ccc(C)cc2)cc1 (centres unmarked),-45.2
3,COc1cc(-c2noc(C)n2)cc(OC)c1OC,13.4
4,COc1cc(C(=O)NCCNC(=O)c2ccc(C)nc2)cc(OC)c1OC,11.8
5,CC(NC(=O)/C=C/c1ccco1)c1nc2ccccc2n1Cc1ccccc1F (centres unmarked),0.704
6,COc1ccccc1COn1c(=O)c(-c2ccco2)[n+]([O-])c2ccccc21,5.96
7,COc1ccc(/C(C)=N/NC(=O)Cc2ccc(Cl)cc2)cc1,14.6
8,Cc1cccc(C)c1NC(=O)CSc1nnc(-c2ccncc2)n1Cc1ccco1,-29.2
9,Cc1ccc(CN2CCC(n3nccc3NC(=O)CCOc3ccccc3)CC2)o1,-20.7
10,Cc1cc(N2CCN(c3ccccc3)CC2)nc(-c2ccccc2)n1,-30.9
11,Cc1ccnc2nc(C(=O)OCC(=O)NC3CCCC(C)C3C)nn12 (centres unmarked),-10.4
12,c1cnc(N2CCN(Cc3c[nH]c4ccccc34)CC2)nc1,-36
13,O=C(N/N=C/c1cn(-c2ccccc2)nc1-c1cccnc1)c1cccnc1,-50.3
14,COc1ccc(Cc2noc(CN3CCN(Cc4cccc(Cl)c4)CC3)n2)cc1OC,-11.5
15,Cc1ccc(C)c(SCC(=O)Nc2cccnc2Cl)c1,0.545
16,Cc1ccc(CNC(=O)CSc2nc3c(sc4ccccc43)c(=O)n2CCCN2CCCC2)cc1,-82.8
17,CC(=O)c1ccc(NC(=O)C(C)OC(=O)c2ccc(NS(=O)(=O)c3ccc(F)c(F)c3)cc2)cc1 (centres unmarked),-6.98
18,Cc1nn(C(C)C(=O)N2CCc3ccccc32)c(C)c1[N+](=O)[O-] (centres unmarked),10
19,OC(COc1ccccc1)Cn1cc(Br)cn1 (centres unmarked),0.0411
20,N#Cc1cccc(C(=O)Nc2cccc(S(=O)(=O)N3CCCC3)c2)c1,2.83
21,CC(C)=CCN1CCN(Cc2nc(C(C)C)cs2)CC1CCO (centres unmarked),-12.9
22,CCN(CC)S(=O)(=O)c1ccc2nc(CCl)[nH]c2c1,-16.7
